Screening data as filed in PubChem.
This is one part of a sample in which hits are shown more often than they occur.
14-3-3g Raf: 14-3-3 gamma protein interaction modulation | P61981 | FP, 14-3-3gamma / TMR-pS259-Raf peptide binding | inhibition, % at 40 µM | actives 0.19% (n = 160,000); in the data active means inhibition above about 30%
Numbers stand for hits; i = inactive.

SMILES	14-3-3g Raf
O=[N+]([O-])c1ccc(Cl)c2nonc12	i
O=[N+]([O-])c1ccc(N2CCCC2)c2ccccc12	i
CCCc1ccc2[nH]cc(CCN)c2c1	i
O=C(Nc1ccc(Cl)cc1C(=O)c1ccccc1Cl)c1ccc(F)cc1	i
O=[N+]([O-])c1ccc(N2CCCC2)c2nonc12	200
